Source: PubChem
In the library only some 19% were active in any assay of this set; here they are far more common.
IL-1B inflam inh: inflammasome signaling inhibition, IL-1 beta readout; THP-1 LPS/ATP IL-1B secretion, AlphaLISA, 16 h; stronger effect = lower value; activity change, % at 57.5 µM; 4.7% of 360,000 active; AID 743279; in the data active means activity change below about -50%; inconclusive means mostly about -30% to -49%; further: on the % scale 0 is the no-effect control and ±100 the full control effect
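Secreted IL-1B measured by AlphaLISA bead assay after 16 h compound exposure of THP-1 cells; compounds (final up to 57.5 uM) added 1 h before LPS (250 ng/mL) and ATP (1.25 mM) stimulation; lower signal means less secretion.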
HepG2 viability: HepG2 cytotoxicity, counter-screen for TGF-b inhibitors. 0.76% of 410,000 active. Potency, µM (series often up to 46.1 µM), without a hit: top-dose activity change, negative = cytotoxicity, actives largely listed as cytotoxic. HepG2 CAGA-GFP viability, ATP luminescence, 18 h. AID 588856; further: potency means the concentration at half of the fitted maximal effect
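HepG2 CAGA-GFP cells (1000/well, DMEM with 1% FBS) received compound, then TGF-beta at 500 pg/mL final, and were incubated 18 hours at 37 degrees C. Viability was read by CellTiter-Glo luminescence. Media-only wells were set as complete cell-killing and DMSO as no toxicity.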
TDP1 inh: blocks human tyrosyl-DNA phosphodiesterase 1; Q9NUW8; recombinant TDP1, AlphaScreen DNA substrate cleavage; Potency, µM (doses to about 130 µM), without a hit: top-dose activity change, negative = inhibition, hits mostly inhibitors; 0.28% of 350,000 active; AID 485290; further: potency means the concentration at half of the fitted maximal effect; on the % scale 0 is the no-effect control and ±100 the full control effect; nearly all actives have a fitted effect of over 40% in size
Target sequence (Q9NUW8 whole entry, looked up): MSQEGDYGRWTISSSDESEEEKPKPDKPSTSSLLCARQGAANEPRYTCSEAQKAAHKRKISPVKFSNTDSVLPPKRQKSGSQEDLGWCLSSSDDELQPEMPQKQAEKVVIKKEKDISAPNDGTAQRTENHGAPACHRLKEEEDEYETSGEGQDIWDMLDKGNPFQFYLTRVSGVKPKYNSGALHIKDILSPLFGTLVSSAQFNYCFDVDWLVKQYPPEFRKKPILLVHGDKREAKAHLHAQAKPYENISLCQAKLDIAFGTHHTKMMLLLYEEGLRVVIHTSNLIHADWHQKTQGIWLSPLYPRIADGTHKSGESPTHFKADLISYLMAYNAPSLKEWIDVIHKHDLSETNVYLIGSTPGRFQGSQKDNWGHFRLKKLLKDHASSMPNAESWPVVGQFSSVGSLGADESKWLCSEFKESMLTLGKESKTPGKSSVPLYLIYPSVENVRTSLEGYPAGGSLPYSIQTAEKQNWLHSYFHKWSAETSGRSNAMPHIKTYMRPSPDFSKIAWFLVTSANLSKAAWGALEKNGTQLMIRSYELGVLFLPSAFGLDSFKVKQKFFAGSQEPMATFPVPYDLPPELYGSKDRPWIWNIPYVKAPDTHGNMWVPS
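Here, a 5' biotin and 3' phosphotyrosine-FITC DNA oligonucleotide reports Tdp1 activity: intact substrate bridges AlphaScreen beads, while cleavage leaves a 3' phosphate and drops signal. All incubations at room temperature.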
TGFb SMAD3 inh: inhibitors of TGF-b signaling; 1.2% of 410,000 active; AID 588855; HepG2 CAGA-GFP TGF-b/SMAD3 reporter, GFP fluorescence, 18 h; TGF-beta stimulated, 500 pg/mL final; Potency, µM (titrated, usually from 46.1 µM), without a hit: at the highest dose activity, negative = inhibition, actives largely listed as inhibitors; further: potency means the concentration at half of the fitted maximal effect; on the % scale 0 is the no-effect control and ±100 the full control effect; nearly all actives have a fitted effect of over 65% in size
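HEPG2 CAGA-GFP cells (1000/well, DMEM with 1% FBS) were pre-incubated 2 h at 37 degrees C, given compound by pin tool, then stimulated with TGF-beta at 500 pg/mL final for 18 h before per-cell GFP fluorescence imaging.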
TDP1 cell noCPT: qHTS for Inhibitors of human tyrosyl-DNA phosphodiesterase 1 (TDP1): qHTS in cells in absence of CPT. DT40 Tdp1-/- hTDP1 cells, no CPT, ATP luminescence, 48 h. Potency, µM (titrated, usually from 46.2 µM), for inactives: at the highest dose activity change, negative = growth inhibition, usual class: inhibitors. 15% of 420,000 active. AID 686978, 2013; further: potency means the concentration at half of the fitted maximal effect; on the % scale 0 is the no-effect control and ±100 the full control effect; nearly all actives have a fitted effect of over 55% in size
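Stably hTDP1-transfected Tdp1-null chicken DT40 cells were treated with library compounds minus camptothecin and grown for at least 48 hr at 37 °C, after which cellular ATP was quantified by luminescence.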
TDP1 cell CPT: DT40-hTDP1 cell growth loss with CPT; AID 686979; Potency, µM (titrated, usually from 46.2 µM), inactives show at the highest dose activity change, negative = growth inhibition, hits mostly inhibitors; chicken DT40 Tdp1-/-;hTDP1 cells + 20 nM CPT, ATP luminescence, 48 h; 12% of 420,000 active; further: potency means the concentration at half of the fitted maximal effect; on the % scale 0 is the no-effect control and ±100 the full control effect; nearly all actives have a fitted effect of over 55% in size
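Chicken DT40 Tdp1-/- cells complemented with human TDP1, 400 cells/well, exposed to compounds plus 20 nM camptothecin for at least 48 h at 37 C; viability read as ATP content by CellTiter-Glo luminescence.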
* hit, by the source's call; ? = inconclusive; . = no result shown; ! = repeats disagree; [ ] = another dose, or the depositor's remark. Unless noted, the call rests on the fitted dose curve; in most records, active means well fitted curve in the direction sought with a large enough effect; inconclusive means small, poorly fitted or top-dose-only effect, or another doubt; inactive means no such curve, though single readings can be large; an effect the other way counts as inactive or inconclusive.

SMILES	IL-1B inflam inh	HepG2 viability	TDP1 inh	TGFb SMAD3 inh	TDP1 cell noCPT	TDP1 cell CPT
CCC(C)(CCNC(=O)Cc1ccccc1)c1ccccc1OC (stereo not given)	?	-14%	.	-7%	?	23µM*
CC(=O)c1ccc(N2CCN(C(=O)CCCCn3c(=O)[nH]c4ccccc4c3=O)CC2)cc1	.	-15%	6%	-6%	16µM*	13µM*
CCc1ccc(C2CC(=O)c3c([nH]c(C(=O)OC4CCCCCC4)c3C)C2)cc1 (stereo not given)	.	-17%	-2%	3%	-8%	-27%
CCN(CC)CCNC(=O)c1cc(-c2ccc(Br)s2)nc2ccccc12	?	-128%	3%	?	18µM*	18µM*
COc1ccc(C(=O)Nc2cccc(C(=O)Nc3cc(C)ccn3)c2)cc1	-2	-4%	.	-1%	21µM*	?
Brc1cc2c(cc1/C=N/Nc1nc(N3CCCC3)nc(N3CCOCC3)n1)OCO2	?	-14%	6%	-5%	16µM*	26µM*
COc1ccccc1-c1cnn2c(NCc3ccccc3)cc(C)nc12	-20	0%	.	7%	?	?
CCc1nn(CC(=O)N(C)Cc2ccccc2)c(=O)c2cc3sccc3n12	.	-20%	4%	?	?	?
C[C@@H]1CCCCO[C@H](CN(C)Cc2ccc3c(c2)OCO3)[C@H](C)CN([C@@H](C)CO)C(=O)c2cc(NC(=O)c3ccccc3)ccc2O1	-14	-68%	.	?	21µM*	26µM*
CCCCNCC1C(Oc2ccc(Cl)cc2)C(=O)N1c1ccccc1C (stereo not given)	-196*	16µM*	1%	14µM*	15µM*	?
CC(=O)c1ccc(CCCCCCCCCC(=O)O)s1	24	-43%	-1%	?	1%	-1%
COc1cccc(CNC(=O)CCS(=O)(=O)c2ccc3c(c2)CC(C)N3C(=O)C2CC2)c1 (stereo not given)	-8	-2%	5%	3%	-3%	-27%
O=c1c2ccccc2nc2sc3ccccc3n12	18	6%	-1%	37%	13µM*	?
COc1ccc(N2CCN(C(=O)Nc3cn(CC(C)C)c(=O)c4ccccc34)CC2)cc1	.	-8%	6%	1%	15µM*	-24%
COC(=O)C1=C(C)N(Cc2ccccc2)C2=C(C(C)=O)C[C@@](O)(C(=O)OC)C(=O)N2C1c1ccccc1 (stereo not given in full)	.	.	9%[21 µM]	.	.	.
Cc1nn(Cc2ccccc2)c(C)c1C(=O)OCC(=O)c1cc(C)n(CC(F)(F)F)c1C	0	-2%	5%	-12%	26µM*	26µM*
CCc1cc(C(=O)Nc2nc(-c3ccccn3)cs2)sc1C	114	-19%	2%	?	2.9µM*	4.6µM*
COc1ccc2cc3cc(C(=O)NCCN4CCN(c5ccccc5F)CC4)oc3nc2c1	-18	-7%	0%	-8%	16µM*	?
Cc1cc(F)ccc1S(=O)(=O)Nc1ccc2c(c1)CCCN2C(=O)c1cccs1	.	-38%	4%	16µM*	23µM*	21µM*
CC(=O)N/N=C/c1ccccc1OCCOc1cccc(C)c1	2	-9%	3%	12%	?	?
Cc1ccc(-c2nc3cnccn3c2Nc2ccc3c(c2)OCO3)cc1	85	-24%	11%	?	?	?
Cc1ccc(CCNC(=O)c2ccc(CS(=O)(=O)Cc3ccccc3F)o2)cc1	-8	-16%	4%	-36%	16µM*	?
CCS(=O)(=O)c1ccc2oc(SCC(=O)Nc3ccc(OC)cc3)nc2c1	17	-12%	4%	-3%	-6%	3%
CCCOc1ccc(C2C(=O)N(C3CCCCCC3)CC(=O)N2CCC2=CCCCC2)cc1OC (stereo not given)	.	-6%	3%	-1%	-20%	-12%
CCn1cc(C2=NOC(C(=O)Nc3c(C)nn(Cc4ccc(F)cc4)c3C)C2)c(C)n1 (stereo not given)	0	-21%	0%	-18%	?	?
SMILES	IL-1B inflam inh	HepG2 viability	TDP1 inh	TGFb SMAD3 inh	TDP1 cell noCPT	TDP1 cell CPT
CCCNC(=O)C(=O)NCC(c1ccc2c(c1)OCO2)N1CCOCC1 (stereo not given)	.	3%	5%	0%	-5%	5%
Cc1ccc(Cn2ccsc2=NC(=O)CCl)cc1	-100*	-113%	0%	?	5.8µM*	12µM*
CCOC(=O)C1(CCCc2ccccc2)CCN(Cc2cnc(C)s2)CC1	-88*	-19%	-1%	-4%	10µM*	21µM*
Cc1cc(Br)cn2c(Cc3ccccc3C(F)(F)F)c(-c3ccccc3)nc12	43	.	.	.	?	?
O=C(NC(c1ccc2ccccc2n1)c1cccs1)C1CCN(Cc2cccc(C(F)(F)F)c2)CC1 (stereo not given)	-66*	-33%	.	?	10µM*	7.3µM*
COc1cc(CNc2ncnc3c2ncn3[C@H]2CN(Cc3cccc(C(F)(F)F)c3)C[C@@H](CO)O2)cc(OC)c1OC	5	-15%	.	-20%	16µM*	18µM*
CCOC(=O)C1(C)CCCCN1C(=O)c1cccnc1 (stereo not given)	36	1%	.	45%	2%	4%
CCOc1cc(CNc2ccc(N(C)C)cc2)cc(Br)c1OCC(=O)NC(C)(C)C	-11	-32%	6%	?	21µM*	18µM*
Cc1ccccc1OCC(=O)Nc1ccc(OCc2cc(=O)n3ccsc3n2)cc1	.	-8%	-4%	2%	-21%	0%
CCCc1n(CC(O)COCc2ccccc2)c2ccccc2[n+]1C (stereo not given)	9	6%	-1%	13%	23µM*	23µM*
